Experimental data: PubChem BioAssay AID652104 (National Center for Advancing Translational Sciences (NCATS), 2013)
Out of some 410,000 compounds screened, about 7,200 (1.8%) were called active. About 7% were inconclusive and are not listed. Calls follow the shape of the dose curve; as a rule, active = well fitted activation curve with a large enough effect; inconclusive = small, poorly fitted or top-dose-only effect, or another doubt; inactive = no such curve, though single readings can be large or run the other way. The list comes from a sample in which actives are over-represented; it also holds similar structures and randomly drawn compounds.

Assay: qHTS of TDP-43 Inhibitors; also: nearly all actives have a fitted effect of over 50% in size; as to growth rescue (activation): % of control where 0% means no effect
Conditions: TDP-43 expressing yeast growth rescue, BacTiter-Glo, 24 h; series mostly up to 46.1 µM; growth rescue (activation): at the top concentration
Summary of the method: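 In this qHTS, compounds that restore growth of yeast expressing TDP-43 appear as activators. Cells (OD600=0.02, galactose medium, raffinose-pregrown) are incubated with compound 24 hr at 30 deg C and growth is quantified by BacTiter-Glo.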
Potency is read from the fitted curve at half-maximal effect.

Growth rescue (activation), inactive:
CCCn1c2ccccc2c2cnn(CC(=O)NCCCOC(C)C)c(=O)c21 15.2%
COc1ccc(C(C(=O)NCc2ccccc2)n2c(=O)c(-c3ccccc3)nc3ccccc32)cc1 (stereo not drawn) 25.1%
CCn1c2ccccc2c2cc(CN3CCN(Cc4cccc(Cl)c4)CC3)ccc21 6.14%
Cc1cccc(N2CCN(C(=O)CCn3c(=O)c4cccn4c4cccnc43)CC2C)c1 (stereo not drawn) 0%
Cc1nc2ccc(C(=O)N3CCSCC3)cc2s1 2.39%
Cc1ccccc1N1CC(C(=O)Nc2ccc3c(c2)OCO3)CC1=O (stereo not drawn) -6.84%
CCn1c(=S)[nH]c2sc3c(c2c1=O)CCCCC3 7.77%
CCOc1ccccc1CNC(=O)c1ccc2c(c1)nc1n2CCC(C)C1 (stereo not drawn) -3.83%
O=C(c1ccccc1F)N1CCC(c2nc3c(nnn3Cc3cccc(F)c3)c(=O)[nH]2)CC1 11.5%
COc1ccc(NC(C)=O)cc1NC(=O)CN1CCN(c2ccc(F)cc2)CC1 9.74%
CCCC(=O)N1CCC1(C)C(=O)NS(=O)(=O)c1ccc(Cl)cc1 (stereo not drawn) 20.4%
CCCC12CN3CC(CCC)(CN(C1)C3c1c[nH]c3ccc(OC)cc13)C2=O (stereo not drawn) 10.9%
CCCCCn1c(=O)[nH]c2cc(C(=O)NCCN(C)CCCC)ccc2c1=O 20.9%
Cc1nnc(SCc2cc(=O)c3cc(F)ccc3[nH]2)n1C 13.1%
CCNC(=O)c1cc2n(n1)CCCN(Cc1ccc(C)cc1)C2=O -4.05%
O=C(CCc1nc(CN2CCN(S(=O)(=O)c3ccc(F)cc3)CC2)no1)N1CCCCC1 1.71%
COc1ccc(CNC(=O)c2ccc3c(O)c(S(=O)(=O)c4ccccc4)c(=O)[nH]c3c2)cc1 6.56%
CCN(CC)S(=O)(=O)c1ccc2c(c1)N(CC(=O)NCc1ccccc1)C(=O)CS2 7.04%
Cc1ccc(-n2c(SCC(=O)Nc3cccc(F)c3)nc3c(oc4ccccc43)c2=O)cc1C 6.78%
CCCc1cc(-c2n[nH]c(=S)n2CC)c2ccccc2n1 6.52%
CSc1ccccc1-c1nnc(NC(=O)c2ccc3c(c2)OCCO3)o1 21.5%
Cn1nnnc1SCCCNCc1ccc(Cl)cc1 7.89% [at 9.22 µM]
CCCCS(=O)(=O)c1oc(-c2cccs2)nc1S(=O)(=O)c1ccccc1 9.11%
COc1ccc(CNc2nc(-c3ccc(Cl)cc3)cc(C(F)(F)F)n2)cc1 23.9%
O=C(COc1ccccc1F)NNC(=O)c1cc(Br)ccc1Cl 26.6%
CCOC(=O)c1c(SCC(=O)Nc2cccc(C)c2C)nc(=O)[nH]c1C 5.54%
COc1ccccc1C(=O)Nc1c(C(=O)Nc2ccc(C)cc2)oc2ccccc12 6.8%
Cc1ccc(C(=O)Nc2nnc(C3=COCCO3)o2)cc1C -17.5%
CCCCC(CC)CNC(=O)C1CCN(S(=O)(=O)c2cccc3nsnc23)CC1 (stereo not drawn) -7.96%
CC(C)(C)C1CCc2c(sc(NC(=O)c3ccccc3F)c2C(=O)N2CCCCC2)C1 (stereo not drawn) 0%
CN(Cc1ccccc1)S(=O)(=O)c1ccc(F)c(C(=O)Nc2cccc(Cl)c2Cl)c1 -4.13%
COc1ccc(OC)c(NC(=O)CSC2=Nc3ccccc3C3=NC(CC(=O)NCCc4ccccc4)C(=O)N23)c1 (stereo not drawn) 0%
Cc1cc(OC(=O)c2ccccc2)c([N+](=O)[O-])c(=O)[nH]1 -3.46%
Cc1ccc(CN2CCCn3nc(C(=O)NCc4ccccc4Cl)cc3C2=O)cc1 19.2%
CCc1cccc(NC(=O)Cn2nc(CC)n3c(cc4cc(C)ccc43)c2=O)c1 10.2%
Cc1c(NC(=O)c2cc(=O)c3ccccc3o2)c(=O)n(-c2ccccc2)n1C 22.7%
O=C(Nc1cccc2ccccc12)NC1CC1 4.47%
CCOc1ccc(NC(=O)c2cc(S(=O)(=O)N3CCCC3)c[nH]2)cc1 4.42%
CC1CCCN(Cc2c(O)ccc3c(=O)c(Oc4ccc(C(C)(C)C)cc4)c(C(F)(F)F)oc23)C1 (stereo not drawn) 12.6%
Cc1cc(Nc2ccc(C)c(C)c2)n2ncnc2n1 14.1%
CCOc1ccc(/C=C/C(=O)N(CC)CC(=O)NCc2cccs2)cc1OC 0%
CCCCn1c(CNC(=O)C23CC4CC(CC(C4)C2)C3)nnc1SCC(=O)Nc1ccc(C)cc1 16.7%
Cn1c(SCC(=O)NC2CCCCC2)nnc1-c1cc2ccccc2o1 -2.43%
CCCC(=O)Nc1ccc2oc(-c3ccc(O)c(Br)c3)nc2c1 18%
CC(C)OCCCn1c(SCC(=O)c2ccccc2)nc2c(sc3ccccc32)c1=O 22.8%
Cc1cccc(CCNC(=O)c2ccc3c(c2)nc2n3CCC(C)C2)c1 (stereo not drawn) 5.91%
O=C1Nc2ccc([N+](=O)[O-])cc2C1=Nc1cccc(CO)c1 -7.38%
CCOCCCn1c(SCC(=O)Nc2ccc(CC)cc2)nc2ccccc2c1=O 8.55%
CCCn1c2ccccc2c2cnn(CC(=O)N3CCCC(C(=O)OCC)C3)c(=O)c21 (stereo not drawn) 28%
CCCN(CCC)c1ccc(C(O)c2nnc(-c3ccccc3)o2)cc1 (stereo not drawn) -5.35%
CCCn1c2ccccc2c2cnn(CC(=O)N(CC)c3cc(C)ccc3C)c(=O)c21 -19.8%
CCOc1ccc(CNC(=O)C2CCN(c3nnc(-n4cccc4CNc4ccc(C)cc4)s3)CC2)cc1OC 9.74%
CCOc1ccc(NC(=O)C(CC(C)C)N2Cc3ccccc3C2=O)cc1 (stereo not drawn) 5.28%
CC(C)CC(=O)NCC(c1ccc2c(c1)OCO2)N1CCN(c2ccc(F)cc2)CC1 (stereo not drawn) -8.52%
CCCCNc1c(-c2cccc(Sc3ccc(OC)cc3)c2)nc2ccccn12 -91.7%
CCCn1c(C2CCCN2c2nc(-c3ccc(OC)cc3)cs2)nc2ccccc21 (stereo not drawn) 3.8%
CC1CC(=O)N(CC(=O)Nc2cccc(Cl)c2)c2ccccc2S1(=O)=O (stereo not drawn) -1.06%
COc1ccc(N2CCN(S(=O)(=O)CCNC(=O)C(c3ccccc3)c3ccccc3)CC2)cc1 17.7%
Cc1cccc(NC(=O)C2CCN(S(=O)(=O)c3c(C)noc3/C=C/c3ccco3)CC2)c1 2.24%
Cc1c(Cl)cccc1NC(=O)C1CCCN(c2ncnc3onc(C)c23)C1 (stereo not drawn) 7.94%
COc1ccc(N2CCN(c3cc(C)nc4nncn34)CC2)cc1 4.9%
O=C(/C=C/c1ccccc1)N1CCN(Cc2cc(=O)n3nc(-c4ccccc4F)sc3n2)CC1 0.573%
Cc1ccc(NC(=O)Cn2c(=O)n(-c3ccccc3)c(=O)c3c4c(sc32)CCCC4)cc1 12.7%
O=C(CSc1nc2c(c(=O)[nH]1)CN(Cc1ccc3c(c1)OCO3)CC2)Nc1cc(F)ccc1F -2.02%
COc1ccc(Cn2cc(CN3CCS(=O)(=O)N(Cc4ccc(-c5cccc(Cl)c5)cc4)C(C)C3=O)nn2)cc1 (stereo not drawn) 17.6%
CCN(CCCNC(=O)Cn1ncc2c3ccccc3n(C)c2c1=O)Cc1ccccc1 15.9%
CNC(=O)c1ccsc1NC(=O)c1ccc(S(=O)(=O)N2CCc3ccccc32)cc1 26.1%
COC(=O)c1ccc(CSc2nncn2N)cc1 -10.7%
CC1(c2nnc(-c3ccncc3)o2)CC(c2cccnc2)=NO1 (stereo not drawn) 6.56%
CCOc1cc2[nH]c(=O)n(Cc3ccc(C(=O)NCCN(CC)CC)cc3)c(=O)c2cc1OCC 25.5% [at 9.22 µM]
CC1CN(C(=O)c2cc(COc3c(F)cccc3F)on2)CCN1C (stereo not drawn) -13.4%
O=C(Nc1ccc2nc(SCC(=O)N3CCCc4ccccc43)sc2c1)c1ccc(F)cc1 12.4%
CCOc1ccc(CNC(=O)Cn2cc3c(n2)-c2c(oc(C(=O)N4CCCC4)c2C)CC3)cc1 29%
CCCCn1c(=S)[nH]c2ncccc2c1=O 23.4%
Cc1cccc(N2CCN(C(=O)c3oc(=O)c4ccccc4c3-c3ccccc3)CC2)c1C 0%
CCOc1ccc(CCNC(=O)Cn2nc(CC)n3c(cc4sc(CC)cc43)c2=O)cc1OCC 10.3%
CCS(=O)(=O)N1CCc2cc(C(=O)NCc3ccc(C)cc3)ccc21 20.1%
CC1=C(c2ccc(C)cc2)S(=O)(=O)NC1=NCCCN1CCN(c2cc(C)ccc2C)CC1 14.6%
CCCC(=O)Nc1ccccc1N1CCN(C(=O)c2ccccc2)CC1 3.79%

Potency, active:
O=C(Nc1nnc(-c2ccc(Cl)cc2)o1)c1ccccc1Br 7.08 µM
CN(Cc1ccccc1)c1ncnc2onc(-c3ccc(F)cc3)c12 35.5 µM
COc1ccccc1CC(=O)Nc1ccc([N+](=O)[O-])cc1OC 11.2 µM
CC(C)C1C(=O)N(Cc2cn(CCC3OCCO3)nn2)CCS(=O)(=O)N1Cc1ccc(-c2ccccc2C(F)(F)F)cc1 (stereo not drawn) 35.5 µM
Cc1ccc(-c2ccc(CN3C(C(C)C)C(=O)N(Cc4cn(CCC5OCCO5)nn4)CCS3(=O)=O)cc2)cc1 (stereo not drawn) 31.6 µM
Cc1cccc(Oc2c([N+](=O)[O-])c(=O)n(C)c3ccccc23)c1 11.2 µM
COc1cc(NC(=O)c2cc([N+](=O)[O-])ccc2Br)ccc1NC(=O)c1ccco1 10 µM
Cc1onc(-c2ccccc2)c1C(=O)N1CCN(S(=O)(=O)c2ccccc2C(F)(F)F)CC1 15.8 µM
CC(=O)Nc1cc(-c2ccccc2F)cn2c(-c3cccc(C(F)(F)F)c3)cnc12 31.6 µM
Cc1cccc2cc3c(N)c(C(=O)N4CCCc5ccccc54)sc3nc12 15.8 µM
Cc1cccc(NC(=O)c2cc3c(C)nn(-c4ccccc4)c3s2)c1 35.5 µM
COC(=O)c1c(-c2ccc(C)cc2)csc1N 12.6 µM
COc1ccccc1-c1cc(C(F)(F)F)nc(S(=O)(=O)CCCC(=O)Nc2ccc(F)cc2F)n1 14.1 µM
CCCCCCCCCCCCN1C(=O)CSC1c1cccnc1 (stereo not drawn) 20 µM
Cc1ccc(-c2ccc(/C=C(\C#N)C(N)=S)o2)c([N+](=O)[O-])c1 22.4 µM
CCCOc1ccc(F)cc1-c1cc(C(=O)Nc2ccc(F)c(Cl)c2)[nH]n1 8.91 µM
C=CCNc1nc(N)c([N+](=O)[O-])c(NC2CCCCC2)n1 7.08 µM
O=S(=O)(NCC1OCCc2ccccc21)c1ccccc1 (stereo not drawn) 10 µM
CCCn1c(=O)c(-c2ccccc2)c(O)c2ccccc21 22.4 µM
